According to PubChem BioAssay (Tox21):
Unmarked numbers belong to inactive results. Results filed as inconclusive are left out. A call without a number means that no potency is given here. Active and inactive are the calls of the source. Unless noted, calls come from the whole dose curve; as a rule, active = well fitted curve in the direction sought with a large enough effect in the repeat runs; inconclusive = weak or mixed curves; inactive = no such curve, though single readings can be large; an effect the other way counts as inactive or inconclusive.

Tests used:
[1] = qHTS assay for small molecule agonists of the p53 signaling pathway (AID 651631; calls by dose curve; note: nearly all actives have a fitted effect of over 15% in size; note: potency is the fitted concentration of half-maximal effect)
How it was run: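 Fluorescence intensity from cleaved LiveBLAzer B/G substrate (2 h, room temperature) served as the signal. Beforehand, HCT-116 reporter cells bearing p53 response elements were treated 16 h at 37 °C with DMSO-dissolved compounds.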

[2] = qHTS assay for small molecules that induce genotoxicity in human embryonic kidney cells expressing luciferase-tagged ATAD5 (AID 651632); note: nearly all actives have a fitted effect of over 15% in size
How it was run: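 Luminescence read-out: after 16 hr compound exposure at 37C, ATAD5-luciferase HEK293T cells received Amplite, 30 min RT, then CCD imaging. A rise in signal marks genotoxic stress.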

[3] = qHTS assay for small molecule agonists of the p53 signaling pathway - cell viability (AID 651633; calls by dose curve; note: nearly all actives have a fitted effect of over 30% in size; note: potency is the fitted concentration of half-maximal effect)
How it was run: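 Viability counter-read: CellTiter-Glo luminescence (30 min, room temperature) in the same p53RE-bla plates. These plates had been exposed to compounds for 16 h at 37 C.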

[4] = qHTS assay for small molecule disruptors of the mitochondrial membrane potential - cell viability (AID 720634; calls by dose curve;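 note: human HepG2 liver cancer cells; nearly all actives have a fitted effect of over 20% in size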)
How it was run: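 Luminescence from CellTiter-Glo (ATP content) gave viability in HepG2 cells, read in the same wells as the MMP dye assay after 1 hr compound exposure at 37 C.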

[5] = qHTS assay for small molecule disruptors of the mitochondrial membrane potential (AID 720635)
How it was run: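 Mitochondrial membrane potential tracked with Mito-MPS dye, red aggregates (ex 540/em 590 nm) against green monomers (ex 490/em 535 nm). Compound treatment 1 hr at 37C, dye 30 min in HepG2.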

[6] = qHTS assay to test for compound auto fluorescence at 590 nm (red) in HepG2 cells (AID 720674)
How it was run: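 1 hr compound incubation on HepG2 cells, 37 C, 5% CO2; plate read ex 540 nm / em 590 nm; intensities reported as Rose Bengal sodium equivalents.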

[7] = qHTS assay to test for compound auto fluorescence at 535 nm (green) in HepG2 cells (AID 720675)
[8] = qHTS assay to test for compound auto fluorescence at 460 nm (blue) in HEK293 cells (AID 720678)
How it was run: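 Auto fluorescence in the blue band was quantified as triamterene equivalency. HEK293 cells were seeded at 2,000/well, dosed after a 4-5 hr attachment, and kept overnight at 37C before the 405/460 nm reading.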

[9] = qHTS assay to test for compound auto fluorescence at 590 nm (red) in HEK293 cells (AID 720679)
How it was run: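 Autofluorescence equivalency to Rose Bengal sodium, 540/590nm, in HEK293 cells exposed overnight to 23 nL compound per well.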

[10] = qHTS assay to test for compound auto fluorescence at 535 nm (green) in HEK293 cells (AID 720680)
[11] = qHTS assay to test for compound auto fluorescence at 460 nm (blue) in HEK293 cell free culture (AID 720681)
How it was run: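 Blue fluorescence (Ex 405/Em 460 nm, triamterene-equivalent) was read immediately after pin transfer of compound or DMSO into medium (DMEM, 10% FBS) without cells.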

[12] = qHTS assay to test for compound auto fluorescence at 535 nm (green) in HEK293 cell free culture (AID 720682)
How it was run: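 Intrinsic compound fluorescence is measured in culture medium containing 10% FBS, with excitation at 485 nm and detection at 535 nm, referenced to fluorescein.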

[13] = qHTS assay to test for compound auto fluorescence at 590 nm (red) in HepG2 cell free culture (AID 720684)
How it was run: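 Cell-free; medium MEM + 10% FBS; compound or DMSO added by pintool; read Ex 540/Em 590 nm; Rose Bengal sodium as red reference fluorophore.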

[14] = qHTS assay to test for compound auto fluorescence at 460 nm (blue) in HepG2 cell free culture (AID 720685)
How it was run: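 Cell-free plates of MEM plus 10% FBS received 23 nL compound or DMSO vehicle; blue-channel (405/460 nm) intensity scored against triamterene as reference fluorophore.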

[15] = qHTS assay to test for compound auto fluorescence at 535 nm (green) in HepG2 cell free culture (AID 720686)
[16] = qHTS assay to test for compound auto fluorescence at 460 nm (blue) in HepG2 cells (AID 720687)
How it was run: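 Blue-channel autofluorescence (Ex/Em 405/460 nm, triamterene-equivalent) was measured after 1 hr compound exposure at 37 C, 5% CO2. Cells were HepG2, plated overnight at 37 C in MEM plus 10% FBS.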

[17] = target: Glucocorticoid receptor (Homo sapiens) (UniProt P04150); assay: qHTS assay to identify small molecule agonists of the glucocorticoid receptor (GR) signaling pathway (AID 720691; active = well fitted activation curve with a large enough effect in the signal ratio in the repeat runs, not every such curve was filed as active; the % refers to the signal ratio); conditions: GR-bla HeLa, beta-lactamase reporter ratio, 18 h; activation: at 62.4 µM (top of the series) unless noted
How it was run: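 HeLa GR-bla reporter line; cells pre-incubated 4 h, compound in DMSO 18 h at 37 C; LiveBLAzer B/G FRET substrate 2 h RT; fluorescence intensity read-out.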

[18] = target: Glucocorticoid receptor (Homo sapiens) (UniProt P04150); assay: qHTS assay to identify small molecule antagonists of the glucocorticoid receptor (GR) signaling pathway (AID 720692; active = well fitted inhibition curve with a large enough effect in the signal ratio in the repeat runs, not every such curve was filed as active; the % refers to the signal ratio)
How it was run: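 Read-out: beta-lactamase FRET substrate fluorescence, 2 h at room temperature, in HeLa cells stably carrying a GRE-driven bla reporter. Compounds were co-incubated with 5 nM dexamethasone agonist (final) for 18 h at 37 C.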

[19] = qHTS assay to test for compound auto fluorescence at 590 nm (red) in HEK293 cell free culture (AID 720683)
How it was run: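 Red-channel autofluorescence of compounds in culture medium (DMEM, 10% FBS), no cells, measured at 540/590 nm. Rose Bengal sodium is the reference fluorophore for equivalence.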

[20] = qHTS assay for small molecules that induce genotoxicity in human embryonic kidney cells expressing luciferase-tagged ATAD5 - cell viability (AID 651634; calls by dose curve; note: nearly all actives have a fitted effect of over 25% in size)
How it was run: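 HEK293T ATAD5-luc cells, 2,000/well; compound 15.5 hr, 37C/5% CO2; CellTiter-Fluor 30 min, 37C; fluorescence read.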

Sequence of Glucocorticoid receptor (Homo sapiens) (P04150 whole entry, looked up): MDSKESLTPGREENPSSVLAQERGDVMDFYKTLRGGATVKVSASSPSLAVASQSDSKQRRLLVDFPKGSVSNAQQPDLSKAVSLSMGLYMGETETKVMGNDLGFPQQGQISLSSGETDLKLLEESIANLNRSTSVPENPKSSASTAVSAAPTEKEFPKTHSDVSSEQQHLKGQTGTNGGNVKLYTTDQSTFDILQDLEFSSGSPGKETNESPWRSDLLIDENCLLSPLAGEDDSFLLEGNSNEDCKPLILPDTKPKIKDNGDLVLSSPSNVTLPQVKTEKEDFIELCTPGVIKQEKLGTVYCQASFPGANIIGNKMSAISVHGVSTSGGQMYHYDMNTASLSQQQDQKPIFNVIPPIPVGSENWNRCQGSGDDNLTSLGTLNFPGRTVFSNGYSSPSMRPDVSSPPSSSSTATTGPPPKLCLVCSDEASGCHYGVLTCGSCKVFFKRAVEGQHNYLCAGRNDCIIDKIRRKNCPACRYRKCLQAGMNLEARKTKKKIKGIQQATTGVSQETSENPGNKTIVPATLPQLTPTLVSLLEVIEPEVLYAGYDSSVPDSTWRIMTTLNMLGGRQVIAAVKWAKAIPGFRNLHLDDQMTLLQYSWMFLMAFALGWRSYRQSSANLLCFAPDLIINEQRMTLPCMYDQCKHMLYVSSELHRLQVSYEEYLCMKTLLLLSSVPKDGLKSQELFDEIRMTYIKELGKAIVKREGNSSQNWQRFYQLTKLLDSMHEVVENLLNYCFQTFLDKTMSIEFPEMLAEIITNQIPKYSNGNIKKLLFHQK

| SMILES | Potency [1] | Potency [2] | Potency [3] | Potency [4] | Potency [5] | Potency [6] | Potency [7] | outcome [8] | Potency [9] | outcome [10] | outcome [11] | outcome [12] | Potency [13] | outcome [14] | Potency [15] | outcome [16] | Potency [17] | Potency [18] | Potency [19] | Potency [20] |
| --- | --- | --- | --- | --- | --- | --- | --- | --- | --- | --- | --- | --- | --- | --- | --- | --- | --- | --- | --- | --- |
| OCCNCc1ccccc1 | inactive | inactive | inactive | inactive | inactive | inactive | inactive | inactive | inactive | inactive | inactive | inactive | inactive | inactive | inactive | inactive | inactive | inactive | – | – |
| CCOC(=O)c1cccnc1 | inactive | inactive | inactive | inactive | inactive | inactive | inactive | inactive | inactive | inactive | inactive | inactive | inactive | inactive | – | inactive | inactive | inactive | inactive | – |
| O=S(c1cc(Cl)cc(Cl)c1O)c1cc(Cl)cc(Cl)c1O | 8.41 µM (active) | inactive | 3.35 µM (active) | – | – | – | inactive | inactive | inactive | – | inactive | inactive | inactive | inactive | – | inactive | inactive | – | inactive | inactive |
| O=C(O)c1ccccc1Cl | inactive | inactive | inactive | inactive | – | inactive | inactive | inactive | inactive | inactive | inactive | inactive | inactive | inactive | inactive | inactive | – | – | inactive | – |
| Cc1oc2c(NC(=O)c3c(Cl)cccc3Cl)cccc2c1C(C)(C)O | inactive | inactive | inactive | – | – | inactive | inactive | inactive | inactive | – | inactive | inactive | inactive | inactive | – | inactive | – | – | inactive | – |
| C#C[C@]1(O)CC[C@H]2[C@@H]3CCc4cc(OC5CCCC5)ccc4[C@H]3CC[C@@]21C | inactive | inactive | inactive | inactive | – | inactive | inactive | inactive | – | inactive | inactive | inactive | inactive | inactive | inactive | inactive | – | – | inactive | – |
| ClCCOCCOCCCl | inactive | inactive | inactive | – | – | inactive | inactive | inactive | – | inactive | inactive | inactive | inactive | inactive | inactive | inactive | – | – | inactive | inactive |
